Test results reported in PubChem BioAssay (NCATS).
Records with an inconclusive call do not appear. The source made the active and inactive calls. Calls follow the shape of the dose curve; as a rule, active = well fitted cell-killing curve with a large enough effect; inconclusive = small, poorly fitted or top-dose-only effect, or effect the other way; inactive = flat fitted curve, though single readings scatter.

Experiments:
Experiment in all cases: Primary qHTS to identify gynecologic anti-cancer compounds using libraries of approved drugs and bioactive compounds (AID 1345084); also: nearly all actives have a fitted effect of over 55% in size
Conditions in all cases: Gynecologic cancer cell panel viability, ATPlite luminescence, 48 h; series mostly up to 57.5 µM
JEG-3 = tested on: JEG-3
In short: (§1)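 Five-point cytotoxicity, 48 h drug exposure at 37 C, 5% CO2, on cells seeded 16 h beforehand. ATP content read by ATPlite luminescence.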

OV90 = tested on: OV90
In short: as §1

PA-1 = tested on: PA-1
In short: as §1

SKOV3 = tested on: SKOV3
In short: as §1

Tov-21-G = tested on: Tov-21-G
In short: as §1

Tov112D = tested on: Tov112D
In short: as §1

Measured: Potency
Potency is read from the fitted curve at half-maximal effect.

CC(C)=C/C=C\[C@H](C)[C@H]1CC[C@]2(C)C[C@@H]3C(C)=CC(=O)C3/C(CO)=C\C[C@@H]12 (stereo partly specified)
inactive: all assays above

COC(=O)C[C@H]1C(C)(C)[C@H](OC(=O)C(C)C)[C@@]2(O)C(=O)[C@]1(C)C1CC[C@]3(C)C(CC(=O)O[C@H]3c3ccoc3)[C@]13O[C@@H]32 (stereo partly specified)
inactive: all assays above

Cc1cn(C2C=CC(CO)O2)c(=O)[nH]c1=O (stereo unspecified)
inactive: all assays above

CC1=C(C(=O)OCc2ccccc2)C(c2ccc(-c3ccccc3)cc2)NC(=O)N1CCCCCC(=O)O (stereo unspecified)
inactive: all assays above

Cc1csc(NC(=O)c2ccc(COc3cccc(Cl)c3)o2)n1
inactive: all assays above

CC(=O)N1CCN(C(=O)Cc2ccc(Nc3ncc(F)c(Nc4ccc(C(=O)Nc5ccccc5Cl)cc4)n3)cc2)CC1
inactive: JEG-3 | OV90
active: PA-1 11.2 µM | SKOV3 22.4 µM | Tov-21-G 25.1 µM | Tov112D 3.98 µM

COc1c2c(c(CO)c3c1C(=O)OC3)OC1(C)CCC3(O)C(C)(C)OC(=O)CCC3(C)C1C2 (stereo unspecified)
inactive: all assays above

C/C=C1\[C@H](OC2OC(COC3OC(CO)C(O)C(O)C3O)C(O)C(O)C2O)OC=C(C(=O)OC)[C@H]1CC(=O)OCCc1ccc(O)cc1 (stereo partly specified)
inactive: all assays above

C=C1[C@H](OC(C)=O)[C@H]2[C@@H](OC(C)=O)[C@](C)(OC(C)=O)C[C@]2(OC(C)=O)C(=O)[C@H](C)/C=C/C(C)(C)C(=O)[C@H](OC(=O)C(C)C)[C@H]1OC(C)=O
inactive: all assays above

O=C(COc1cccc2c(=O)[nH]ccc12)c1ccccc1
inactive: all assays above

O=C(O)[C@H](Cc1ccc(Nc2nccc3ccncc23)cc1)NC1=C(Br)C(=O)C12CCCCC2
inactive: all assays above

C=C1OC2CC(C(=O)O)C=CC2NC1=O (stereo unspecified)
inactive: all assays above

Nc1ncnc2c1nc(N)n2[C@@H]1O[C@H](CO)[C@@H](O)[C@H]1O
active: JEG-3 15.8 µM | OV90 3.55 µM | PA-1 4.47 µM | SKOV3 3.16 µM | Tov-21-G 3.16 µM | Tov112D 3.55 µM

C=C(C)[C@@H]1CC[C@]2(C)CC[C@]3(C)[C@H](CC[C@@H]4[C@@]5(C)CC[C@@H](O)C(C)(C)[C@@H]5CC[C@]43C)[C@@H]12
inactive: all assays above

COC(=O)C[C@H]1[C@]2(C)C3=C(C)[C@H](c4ccoc4)C[C@H]3O[C@@H]2[C@H](OC(C)=O)C2[C@](C)(C(=O)OC)C=CC(=O)[C@@]21C (stereo partly specified)
inactive: all assays above

COc1ccc(C(O)C(C)OC2OC(CO)C(O)C(O)C2O)cc1 (stereo unspecified)
inactive: all assays above

CC(=O)OCC1(O)CCC2C(COC3OC(CO)C(O)C(O)C3OC(=O)/C=C/c3ccc(O)cc3)=COC(OC(=O)CC(C)C)C21 (stereo unspecified)
inactive: all assays above

COC(=O)Cc1cc2c(c([N+](=O)[O-])c1)N(C(=O)CC[C@H](N)C(=O)O)CC2
inactive: all assays above

CC1OC2OC(=O)C3(C)CC4=C(CO)C5=C(CC(=O)C4(C)C(C1=O)C23)C(C)(C)OC(=O)C5 (stereo unspecified)
inactive: all assays above

C=CC1(C)C=C2C(=O)OC(=O)C3=C(CCCC3(C)C)C2(O)CC1 (stereo unspecified)
inactive: all assays above

Cc1[nH]c2ccccc2c1CCNC(=O)c1ccccc1F
inactive: all assays above
